Data: PubChem BioAssay AID588763 (NMMLSC, 2011)
Results with a measured potency or affinity are listed apart. Calls of active or inactive are those of the source. How the calls were made is not given here.

Target: Beta-2 adrenergic receptor (Homo sapiens) (UniProt P07550)
Experiment: beta2AR agonists driving receptor internalization, dose response, cell-based, FAP fluorogen, flow cytometry, cherry pick 1 (AID 588763)
Settings: AM2.2-beta2AR cells, 90 min; series mostly up to 33 µM

Beta-2 adrenergic receptor (Homo sapiens), sequence (P07550 whole entry, looked up): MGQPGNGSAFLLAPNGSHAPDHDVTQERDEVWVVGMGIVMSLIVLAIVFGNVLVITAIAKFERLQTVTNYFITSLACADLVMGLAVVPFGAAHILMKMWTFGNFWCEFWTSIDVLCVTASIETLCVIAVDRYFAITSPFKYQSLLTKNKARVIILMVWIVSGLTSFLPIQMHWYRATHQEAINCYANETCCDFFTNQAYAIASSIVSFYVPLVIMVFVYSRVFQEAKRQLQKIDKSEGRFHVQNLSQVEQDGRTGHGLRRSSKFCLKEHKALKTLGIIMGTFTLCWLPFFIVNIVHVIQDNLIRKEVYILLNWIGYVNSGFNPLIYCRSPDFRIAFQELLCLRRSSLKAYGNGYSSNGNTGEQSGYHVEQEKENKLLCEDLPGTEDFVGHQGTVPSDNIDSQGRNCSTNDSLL

outcome, inactive:
Cn1nnnc1Sc1ncnc2scc(-c3cc4ccccc4o3)c12
Cc1ccc(OCc2cc(C(=O)NC3CCc4ccccc43)no2)cn1 (stereo not drawn)
COc1ccccc1CCC(=O)Nc1cccc(S(=O)(=O)N2CCCCCC2)c1
O=C(COc1ccc(S(=O)(=O)N2CCOCC2)cc1)Nc1ccc2c(c1)OCCO2
N=c1n(CC(=O)c2ccc(Br)cc2)c2ccccc2n1Cc1ccccc1
CC(C)NCC(O)c1cc(O)cc(O)c1 (stereo not drawn)
COc1ccc(OC)c(S(=O)(=O)N(C)CC(=O)N2CCN(c3cccc(Cl)c3)CC2)c1
CCOc1cc(/C=C2\CN(C)C/C(=C\c3ccc(O)c(OCC)c3)C2=O)ccc1O
CCOC(=O)c1ccc(NC(=O)Cn2nnc(-c3ccccc3C)n2)cc1
CC(NCc1ccc(OCc2ccc(Cl)cc2)cc1)C(O)c1ccccc1 (stereo not drawn)
COc1ccc(S(=O)(=O)N(C)CC(=O)N2CCN(c3ccc(F)cc3)CC2)cc1OC
O=C(Nc1ccc(S(=O)(=O)N2CCCCC2c2cccnc2)cc1)c1ccccc1F (stereo not drawn)
CCC(NC(=O)c1cc(COc2cncc(Cl)c2)on1)c1ccc(C)cc1 (stereo not drawn)
O=C(Nc1ccc2oc(-c3ccccc3F)nc2c1)c1ccc2c(c1)OCCO2
CCOc1cc(-c2nc3ccccn3c2NCC2CCCO2)ccc1O (stereo not drawn)
O=C(c1ccc(-c2nnc(Nc3ccccc3)c3ccccc23)cc1)N1C[C@H]2C[C@H](C1)c1cccc(=O)n1C2
CCC(NC(=O)c1cc(COc2ccc(C)nc2)on1)c1ccc(C)cc1 (stereo not drawn)
NS(=O)(=O)c1ccc(NC(=O)c2cccc(N3C(=O)c4ccccc4C3=O)c2)cc1
CCCOc1ccc(-c2nnn(CC(=O)Nc3cccc(C(=O)OC)c3)n2)cc1
CCOc1ccc(NC(=O)COc2ccc(S(=O)(=O)N3CCCC3)cc2)cc1
O=[N+]([O-])c1cnc(Sc2ccncn2)s1
CC1CCCN(C(=O)C(C)Sc2nc(-c3ccccc3)cc(C(F)(F)F)n2)C1 (stereo not drawn)
O=C(CSc1ccc(Cl)cc1)Nc1ccccc1N1CCN(C(=O)c2ccccc2)CC1
COc1cc(NC(=O)c2ccc3c(c2)OCO3)ccc1NC(=O)c1ccco1
O=C(COc1ccc(S(=O)(=O)N2CCOCC2)cc1)Nc1ccccc1F
O=C(CN1CCOCC1)N1CCN(c2nnc(-c3ccccc3)c3ccccc23)CC1
Cc1cccc(C)c1NC(=O)Cn1nnc(-c2ccc(N3CCOCC3)cc2)n1
O=C(Nc1ccccc1C(=O)O)c1cccc(N2C(=O)c3ccccc3C2=O)c1
NC(=O)CC(NC(=O)c1ccccc1)c1ccc(N2CCN(c3ccccn3)CC2)c([N+](=O)[O-])c1 (stereo not drawn)
COc1ccc(NC(=O)Cn2nnc(-c3ccc(CN4CCOCC4)cc3)n2)c(OC)c1
CCOc1ccccc1CNC(=O)C1CCN(c2nnc(C)c3c(C)n(-c4ccc(C)cc4)nc23)CC1
CSc1ccc(CCNC(=O)C2CCN(c3nnc(-n4cccc4)s3)CC2)cc1

Activation (receptor internalization), inactive:
COc1ccc(OC)c(NC(=O)c2sc3nc(C)cc(C)c3c2N)c1 0.987% [at 1.22 µM]
